In PubChem BioAssay (EPA / NIEHS) one finds outcome and AC50 data, which are given here for 18 compounds.

The target in assay [1] is rat Thyrotropin Releasing Hormone Receptor (TRH), Trhr (gene 25570) (UniProt Q01717). Briefly: NVS_GPCR_rTRH: NovaScreen (NVS) G Protein-Coupled Receptor Assay for rat Thyrotropin Releasing Hormone Receptor (TRH) (AID 2283329).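 Note: hit means lower bound tracer signal versus DMSO baseline.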 The method in brief:
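Rat forebrain membranes; radioligand displacement at TRH receptor by filter-based scintillation counting, read 4 h after dosing. Duplicate single-point screen at 25 uM, actives rerun in concentration series; loss of signal relative to DMSO.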

For assay [2], the target named is Bile acid receptor (Homo sapiens) (UniProt Q96RI1). Put plainly: OT_FXR_FXRSRC1_0480: Odyssey Thera (OT) 8-hour HEK293T Protein-Complementation Assay for Farnesoid X receptor/SRC-1 Co-activator (AID 2283383). The method in brief:
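HEK293T protein-fragment complementation assay: FXR and SRC-1 coactivator are fused to reporter fragments, and their interaction restores a fluorescent reporter. Readout was taken 8 h after dosing, with gain of signal fit relative to DMSO.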

The test system of assay [3] is Sodium/Iodide Symporter (NIS), SLC5A5 (gene 6528). Put plainly: CPHEA_Stoker_NIS_Inhibition_RAIU: CPHEA's Radioactive Iodide Uptake (RAIU) Assay for Sodium/Iodide Symporter (NIS) Inhibition, Stoker and Laws Labs (AID 2283841). The method in brief: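 hNIS-HEK293T-EPA cells incubated 2 h at room temperature with compound (0.001–100 uM, 0.5% DMSO) and 329 pM final 125I in HBSS/10 mM HEPES, pH 7.4. Intracellular 125I counted; normalised to DMSO maximal uptake, triplicate, three biological replicates.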

Assay [4] concerns the target human Peroxisome Proliferator-activated Receptor alpha (PPARa), PPARA (gene 5465) (UniProt Q07869). Put plainly: NVS_NR_hPPARa: NovaScreen (NVS) Nuclear Receptor Binding Assay for human Peroxisome Proliferator-activated Receptor alpha (PPARa) (AID 2283359).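 Note: activity means loss of TR-FRET signal versus DMSO baseline.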 The method in brief: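 Cell-free binding assay with extracted human protein, read by TR-FRET 1 h after chemical dosing. Loss of signal relative to DMSO baseline indicates binding. Primary screen used duplicate single concentration (25 uM); actives followed up in concentration series.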

Assay [5] in a line: CEETOX_H295R_MTT_cell_viability: Viability Assessment in the CeeTox HT-H295R MTT Assay (AID 2283718; active = hit-call score of the fitted dose curve at least 0.9, where 1 is the maximum; inactive = score below 0.9). The method in brief: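 H295R cells prestimulated 48 h with 10 uM forskolin, then exposed 48 h to test chemical (0.1% DMSO final). Viability by MTT (0.5 mg/ml, 4 h, 37 C), absorbance 570/650 nm; percent change versus DMSO, bidirectional fit.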
For assay [6], the target named is human Phosphoinositide 3-kinase alpha (PI3Ka), PIK3CA (gene 5290) (UniProt P42336). Briefly: NVS_ENZ_hPI3Ka: NovaScreen (NVS) Enzymatic Assay for human Phosphoinositide 3-kinase alpha (PI3Ka) (AID 2283196). Summed up:
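Recombinant human PI3Kα with fluorescent substrate, 1 h, product separated by electrophoretic mobility shift; 25 uM duplicate screen, hits (e.g., 30% inhibition) retested singly up to 50 uM; loss of signal vs DMSO.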

The target in assay [7] is human Norepinephrine Transporter (NET), SLC6A2 (gene 6530) (UniProt P23975). Put plainly: NVS_TR_hNET: NovaScreen (NVS) Transporter Assay for human Norepinephrine Transporter (NET) (AID 2283377).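 Note: cell-free membrane protein extracted from CHO cells expressing human NET.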 The method in brief:
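Radioligand binding to human NET in cell-free CHO-derived protein preparations, read by filter-based scintillation counting 1 hour after dosing. Loss of signal versus DMSO baseline indicated displacement; primary screening in duplicate at 25 uM, actives then titrated.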

The target in assay [8] is Nuclear receptor subfamily 1 group I member 2 (Homo sapiens) (UniProt O75469). Put plainly: NVS_NR_hPXR: NovaScreen (NVS) Nuclear Receptor Binding Assay for human Pregnane X Receptor (PXR) (AID 2283365).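 Note: a drop in FRET signal versus DMSO baseline means the compound binds.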 The method in brief: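 Binding was measured by time-resolved fluorescence resonance energy transfer after a 2 h exposure of extracted human PXR protein without cells. Compounds were first tested at 25 uM in duplicate, with concentration series for actives; DMSO defined baseline.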

Assay [9] deals with Thyroperoxidase (TPO), gene 54314. Briefly: CCTE_Simmons_AUR_rTPO: CCTE's Amplex UltraRed Assay for Thyroperoxidase (TPO) Inhibition, Simmons Lab (AID 2283662).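 Note: potency for loss of signal meaning inhibition of peroxidase activity.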 The method in brief: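 Rat thyroid microsomes (5 ug protein) with 25 uM Amplex UltraRed and 300 uM H2O2 in 200 mM phosphate buffer, 30 min at 37C in dark; fluorescence 544/590 nm. Eight concentrations, 5 nM–87.5 uM final, 0.5% DMSO, triplicate biological replicates.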

Assay [10] can be described thus: CCTE_Simmons_CellTiterGLO_HEK293T: Viability Assessment in CCTE's Assays for Thyroperoxidase (TPO) Inhibition, Simmons Lab (AID 2283665). Summed up:
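HEK293T cells in DMEM with 1% FBS, dosed 24 h at 37C with 8 concentrations, 5 nM–87.5 uM final, 0.5% DMSO. ATP measured by CellTiter Glo luminescence; loss of signal vs DMSO, three biological replicates.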
For orientation: ATP-based viability assays read luminescence as a measure of living cells.

Assay [11] can be described thus: CCTE_Shafer_MEA_acute_spike_number: CCTE's Neural Acute Assay for Total Number of Spikes, Shafer Lab (AID 2284008; active = hit-call score of the fitted dose curve at least 0.9, where 1 is the maximum; inactive = score below 0.9;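 note: curve fitted for decrease in spike count so AC50 reflects inhibitors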). The method in brief:
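Cortical neurons from rat, matured to DIV 13 or 15 on microelectrode arrays, are recorded at 37 C before and during 40-min exposure to 0.03-40 uM compound. Wells need >/= 10 active electrodes.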

The nature of assay [12]: CCTE_Shafer_MEA_acute_burst_number: CCTE's Neural Acute Assay for Single-Electrode Bursts, Shafer Lab (AID 2284013; active = hit-call score of the fitted dose curve at least 0.9, where 1 is the maximum; inactive = score below 0.9). The method in brief:
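Rat cortical cultures, DIV 13/15; 40 min baseline, then 40 min with compound 0.03-40 uM, 37 C. Spikes: 300-5000 Hz band-pass, threshold 8x rms noise. Readout = % change in single-electrode bursts vs baseline, loss-of-signal fit.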

Assay [13] is described as follows: CCTE_Shafer_MEA_acute_burst_duration_mean: CCTE's Neural Acute Assay for Mean Burst Duration, Shafer Lab (AID 2284014; active = hit-call score of the fitted dose curve at least 0.9, where 1 is the maximum; inactive = score below 0.9;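 note: hits are decreases in mean burst duration relative to DMSO controls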). Summed up:
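Primary rat cortical neurons on 16-electrode MEA wells, treated on DIV 13 or 15 with compound (0.03-40 uM; ≥3 wells each). 40-min baseline and 40-min exposure recordings at 37 C; percent change in mean burst duration per well versus DMSO.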

Assay [14] is described as follows: CCTE_Shafer_MEA_acute_per_burst_spike_number_mean: CCTE's Neural Acute Assay for Average Number of Spikes Per Burst, Shafer Lab (AID 2284015; active = hit-call score of the fitted dose curve at least 0.9, where 1 is the maximum; inactive = score below 0.9). Summed up:
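Rat primary cortical neurons on 48-well MEAs (DIV 13 or 15) were treated with 0.03-40 uM compound at 37 C. Mean spikes per burst over 40 min were recorded before and after exposure and expressed as percent change from baseline, relative to DMSO.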

Assay [15] can be described thus: CCTE_Shafer_MEA_acute_interburst_interval_mean: CCTE's Neural Acute Assay for Mean Interburst Interval, Shafer Lab (AID 2284016; active = hit-call score of the fitted dose curve at least 0.9, where 1 is the maximum; inactive = score below 0.9;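 note: percent change of mean interburst interval versus each well's own pre-dose baseline; curves fitted for decrease in interburst interval relative to DMSO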). The method in brief:
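Rat primary cortical neurons on 48-well MEAs at DIV 13 or 15 were exposed acutely to 0.03-40 uM. Spikes detected at 8x rms noise, 37 C. Mean interburst interval from 40 min recordings expressed as percent change from 40 min pre-treatment baseline.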

The nature of assay [16]: CCTE_Shafer_MEA_acute_burst_percentage_mean: CCTE's Neural Acute Assay for Percentage of Spikes in a Burst, Shafer Lab (AID 2284017; active = hit-call score of the fitted dose curve at least 0.9, where 1 is the maximum; inactive = score below 0.9;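 note: curve fitted for loss of signal so potency reflects decreased burst percentage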). The method in brief: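 Primary rat cortical neurons on 48-well MEA plates, treated on DIV 13 or 15 at 0.03-40 uM. Spikes detected at 8x rms noise at 37C; percent change from 40-min baseline to 40-min post-dose recording, fitted versus DMSO.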

Assay [17] can be described thus: CCTE_Shafer_MEA_acute_burst_percentage_std: CCTE's Neural Acute Assay for Standard Deviation of Burst Percentage, Shafer Lab (AID 2284018; active = hit-call score of the fitted dose curve at least 0.9, where 1 is the maximum; inactive = score below 0.9;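 note: fitted in the negative direction so actives lower burst percentage SD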). Summed up: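 Primary rat cortical neurons on 16-electrode MEA wells were recorded 40 min at baseline (DIV 13 or 15), then 40 min after compound (0.03-40 uM), at 37 C. Well value is SD across electrodes of spikes-in-bursts/total spikes; endpoint is percent change, DMSO-referenced.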

Assay [18] is described as follows: CCTE_Shafer_MEA_acute_per_network_burst_spike_number_mean: CCTE's Neural Acute Assay for Average Number of Spikes in a Network Burst, Shafer Lab (AID 2284019; active = hit-call score of the fitted dose curve at least 0.9, where 1 is the maximum; inactive = score below 0.9;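 for AC50: curve fitted for loss of signal so actives reduce spikes per network burst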). Summed up: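 Primary rat cortical neurons on 16-electrode MEA wells, DIV 13 or 15, 37 C; 40-min baseline then 40-min recording with compound (0.03-40 uM). Spikes per network burst (total spikes/number of bursts) expressed as percent change from baseline, DMSO reference.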

A short description of assay [19]: CCTE_Shafer_MEA_acute_per_network_burst_spike_number_std: CCTE's Neural Acute Assay for Standard Deviation of Number of Spikes in a Network Burst, Shafer Lab (AID 2284020; active = hit-call score of the fitted dose curve at least 0.9, where 1 is the maximum; inactive = score below 0.9;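 note: fitted for decrease in spike-number SD versus DMSO so actives lower it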). The method in brief:
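Primary rat cortical neurons on 48-well MEAs (16 electrodes/well) recorded at DIV 13 or 15: 40-min baseline, then 40 min with compound (0.03-40 uM), 37 C. Value is percent change in SD of spikes per network burst, relative to DMSO.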

Assay [20] deals with Peroxisome proliferator-activated receptor gamma (Homo sapiens) (UniProt P37231). Put plainly: NVS_NR_hPPARg: NovaScreen (NVS) Nuclear Receptor Binding Assay for human Peroxisome Proliferator-activated Receptor gamma (PPARg) (AID 2283370). The method in brief: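 Fluorescence polarization measures competitive binding to extracted PPARg in a cell-free format. Reading is taken at 2 h; activity is signal loss relative to DMSO. Screening at 25 uM in duplicate preceded confirmatory dose series.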

Results filed as inconclusive are left out. Calls of active or inactive are those of the source. Rule for the calls, unless noted: active = hit-call score of the fitted dose curve at least 0.9, where 1 is the maximum; inconclusive = response in the unintended direction; inactive = score below 0.9.

Nuclear receptor subfamily 1 group I member 2 (Homo sapiens), sequence (O75469 whole entry, looked up): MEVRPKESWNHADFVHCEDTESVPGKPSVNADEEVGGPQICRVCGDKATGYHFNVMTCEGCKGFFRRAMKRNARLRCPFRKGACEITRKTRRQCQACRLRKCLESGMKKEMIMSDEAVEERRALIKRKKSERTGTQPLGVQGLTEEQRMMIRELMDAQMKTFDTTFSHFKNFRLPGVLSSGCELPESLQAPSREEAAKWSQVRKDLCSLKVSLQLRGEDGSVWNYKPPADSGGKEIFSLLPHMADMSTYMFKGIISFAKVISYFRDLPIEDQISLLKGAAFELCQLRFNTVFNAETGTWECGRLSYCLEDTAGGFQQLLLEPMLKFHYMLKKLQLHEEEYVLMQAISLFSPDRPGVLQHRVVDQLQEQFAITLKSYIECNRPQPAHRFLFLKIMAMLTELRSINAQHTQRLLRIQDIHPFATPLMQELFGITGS
Bile acid receptor (Homo sapiens), sequence (Q96RI1 whole entry, looked up, the tested form may be a part): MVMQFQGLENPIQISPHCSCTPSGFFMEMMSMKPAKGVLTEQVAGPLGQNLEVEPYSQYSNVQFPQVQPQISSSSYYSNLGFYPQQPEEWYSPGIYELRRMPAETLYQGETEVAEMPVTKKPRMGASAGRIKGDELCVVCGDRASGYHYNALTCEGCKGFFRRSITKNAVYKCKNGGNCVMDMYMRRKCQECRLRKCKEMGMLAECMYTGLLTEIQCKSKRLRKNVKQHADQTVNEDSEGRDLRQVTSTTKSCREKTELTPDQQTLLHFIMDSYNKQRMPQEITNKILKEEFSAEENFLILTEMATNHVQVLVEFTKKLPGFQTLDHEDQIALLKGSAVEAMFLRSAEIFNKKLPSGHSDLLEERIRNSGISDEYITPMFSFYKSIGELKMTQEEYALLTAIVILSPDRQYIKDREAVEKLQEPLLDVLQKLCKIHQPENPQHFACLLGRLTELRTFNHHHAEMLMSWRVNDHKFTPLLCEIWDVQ
Peroxisome proliferator-activated receptor gamma (Homo sapiens), sequence (P37231 whole entry, looked up): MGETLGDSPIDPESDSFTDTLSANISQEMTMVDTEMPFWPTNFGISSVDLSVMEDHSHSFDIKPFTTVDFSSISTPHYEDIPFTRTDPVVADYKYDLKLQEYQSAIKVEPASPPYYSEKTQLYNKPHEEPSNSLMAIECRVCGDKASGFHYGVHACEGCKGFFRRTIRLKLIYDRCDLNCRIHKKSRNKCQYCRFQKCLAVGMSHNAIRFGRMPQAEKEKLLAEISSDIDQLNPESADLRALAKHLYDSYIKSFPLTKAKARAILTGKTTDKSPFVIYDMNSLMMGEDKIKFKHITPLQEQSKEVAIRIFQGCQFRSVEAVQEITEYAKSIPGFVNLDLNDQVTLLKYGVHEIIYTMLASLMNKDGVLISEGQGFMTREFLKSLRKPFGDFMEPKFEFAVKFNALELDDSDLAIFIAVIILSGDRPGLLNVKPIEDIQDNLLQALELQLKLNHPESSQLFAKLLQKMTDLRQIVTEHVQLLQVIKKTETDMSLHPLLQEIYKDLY
rat Thyrotropin Releasing Hormone Receptor (TRH), Trhr (gene 25570), sequence (Q01717 whole entry, looked up): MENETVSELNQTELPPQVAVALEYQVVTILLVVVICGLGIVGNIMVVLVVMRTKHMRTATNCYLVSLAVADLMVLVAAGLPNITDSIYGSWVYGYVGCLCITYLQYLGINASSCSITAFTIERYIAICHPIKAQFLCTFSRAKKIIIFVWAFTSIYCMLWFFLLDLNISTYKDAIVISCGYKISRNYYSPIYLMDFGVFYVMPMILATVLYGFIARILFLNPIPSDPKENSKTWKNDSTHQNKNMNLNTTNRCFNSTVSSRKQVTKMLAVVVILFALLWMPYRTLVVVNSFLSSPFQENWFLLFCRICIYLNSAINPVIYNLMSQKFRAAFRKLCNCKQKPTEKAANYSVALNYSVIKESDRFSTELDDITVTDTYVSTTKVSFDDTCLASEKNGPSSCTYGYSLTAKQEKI
human Peroxisome Proliferator-activated Receptor alpha (PPARa), PPARA (gene 5465), sequence (Q07869 whole entry, looked up): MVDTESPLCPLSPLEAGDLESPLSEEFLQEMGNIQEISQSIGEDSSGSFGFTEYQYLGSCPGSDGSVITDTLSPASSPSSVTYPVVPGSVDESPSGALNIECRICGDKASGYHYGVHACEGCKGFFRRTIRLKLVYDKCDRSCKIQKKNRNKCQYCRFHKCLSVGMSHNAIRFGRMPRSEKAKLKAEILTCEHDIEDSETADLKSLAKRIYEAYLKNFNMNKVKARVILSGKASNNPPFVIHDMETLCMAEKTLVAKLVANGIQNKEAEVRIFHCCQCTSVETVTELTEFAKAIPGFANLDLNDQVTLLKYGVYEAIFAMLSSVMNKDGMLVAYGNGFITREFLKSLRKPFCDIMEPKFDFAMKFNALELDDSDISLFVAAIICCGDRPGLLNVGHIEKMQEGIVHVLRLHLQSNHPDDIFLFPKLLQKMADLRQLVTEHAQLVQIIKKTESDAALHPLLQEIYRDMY
human Norepinephrine Transporter (NET), SLC6A2 (gene 6530), sequence (P23975 whole entry, looked up): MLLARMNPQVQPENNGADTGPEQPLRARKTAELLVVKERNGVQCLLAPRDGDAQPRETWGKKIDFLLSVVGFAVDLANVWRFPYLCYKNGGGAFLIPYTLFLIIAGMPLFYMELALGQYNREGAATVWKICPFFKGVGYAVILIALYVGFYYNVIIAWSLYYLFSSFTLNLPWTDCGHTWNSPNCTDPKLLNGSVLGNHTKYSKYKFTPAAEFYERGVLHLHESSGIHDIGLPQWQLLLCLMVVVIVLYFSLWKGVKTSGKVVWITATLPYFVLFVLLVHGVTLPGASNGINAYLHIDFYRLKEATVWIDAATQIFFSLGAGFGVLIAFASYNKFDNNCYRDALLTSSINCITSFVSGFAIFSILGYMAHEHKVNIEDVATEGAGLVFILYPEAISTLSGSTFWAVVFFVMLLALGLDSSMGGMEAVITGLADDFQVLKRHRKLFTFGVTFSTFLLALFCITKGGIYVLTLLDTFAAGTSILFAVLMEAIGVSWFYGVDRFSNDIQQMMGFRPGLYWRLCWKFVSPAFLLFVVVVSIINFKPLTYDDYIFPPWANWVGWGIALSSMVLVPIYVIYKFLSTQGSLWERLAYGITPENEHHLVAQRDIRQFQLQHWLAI
human Phosphoinositide 3-kinase alpha (PI3Ka), PIK3CA (gene 5290), sequence (P42336 whole entry, looked up): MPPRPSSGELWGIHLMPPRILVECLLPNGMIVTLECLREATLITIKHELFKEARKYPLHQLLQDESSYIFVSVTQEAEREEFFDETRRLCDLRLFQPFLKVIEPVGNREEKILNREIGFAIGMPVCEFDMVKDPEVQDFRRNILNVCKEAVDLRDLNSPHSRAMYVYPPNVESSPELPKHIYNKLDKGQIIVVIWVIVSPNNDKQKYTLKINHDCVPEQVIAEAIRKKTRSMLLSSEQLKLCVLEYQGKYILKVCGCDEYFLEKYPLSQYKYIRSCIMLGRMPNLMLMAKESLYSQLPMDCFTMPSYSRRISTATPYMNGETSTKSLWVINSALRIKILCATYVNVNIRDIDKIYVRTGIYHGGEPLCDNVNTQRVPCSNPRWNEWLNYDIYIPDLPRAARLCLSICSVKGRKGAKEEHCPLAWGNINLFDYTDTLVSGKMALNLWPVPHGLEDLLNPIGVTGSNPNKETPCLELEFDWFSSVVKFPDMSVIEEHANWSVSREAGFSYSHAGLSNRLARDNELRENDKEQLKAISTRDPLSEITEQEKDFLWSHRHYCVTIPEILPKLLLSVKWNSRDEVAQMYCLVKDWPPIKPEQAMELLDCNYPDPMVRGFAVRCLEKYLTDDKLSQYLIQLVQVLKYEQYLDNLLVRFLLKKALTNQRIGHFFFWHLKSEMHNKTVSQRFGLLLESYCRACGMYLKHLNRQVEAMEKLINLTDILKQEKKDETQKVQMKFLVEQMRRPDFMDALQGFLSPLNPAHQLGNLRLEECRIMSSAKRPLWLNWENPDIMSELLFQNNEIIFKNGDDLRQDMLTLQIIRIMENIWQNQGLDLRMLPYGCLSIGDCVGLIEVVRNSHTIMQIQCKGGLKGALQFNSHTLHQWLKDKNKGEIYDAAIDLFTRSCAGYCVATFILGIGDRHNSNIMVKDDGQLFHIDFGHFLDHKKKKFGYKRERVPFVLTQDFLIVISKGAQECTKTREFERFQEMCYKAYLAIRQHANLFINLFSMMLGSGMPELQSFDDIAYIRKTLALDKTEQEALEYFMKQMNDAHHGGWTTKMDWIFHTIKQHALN

With `O=C(Oc1ccccc1)c1ccccc1`, the compound was called inactive in assay [1]. Besides, the AC50 (commonly the concentration giving half of the maximal activity seen) in assay [2] is 45.2 µM (active).

Turning to `Cc1cc2nc3c(=O)[nH]c(=O)nc-3n(C[C@H](O)[C@H](O)[C@H](O)CO)c2cc1C`, the figures for the AC50 in [2] and in assay [3] were 37.3 µM (active) and 25.8 µM (active), respectively.

In the case of `Cc1cc(O)cc(C)c1Cl`, the call in assay [4] and in [5] was inactive.

`CC(=O)CCc1ccccc1`: the compound was called inactive in assay [6].

On to `c1ccc(CNc2ncnc3nc[nH]c23)cc1`, for which, in assay [5], the call was inactive.

As to `CCCCCCCCCCCCCCCCCC[N+](C)(C)C`, the results for the AC50 in [6] and in assay [7] were 3.68 µM (active) and 2.93 µM (active), respectively.

On to `O=C(OCc1ccccc1)c1ccccc1`, for which the result in assay [8], in assay [2] and in assay [3] was inactive.

Consider `CCCCCCC1CCC(=O)O1` (centres undefined), for which the compound was called inactive in [1] and in assay [4].

In the case of `Sc1nc2ccccc2s1`, the outcome in assay [4], in [10] and in assay [5] was inactive. Besides, in assay [9], the AC50 is 1.42 µM (active).

In the case of `O=C(O)c1ccccc1C(=O)O`, the result in assay [5] was inactive.

In the case of `COC(=O)[C@]1(C)CCC[C@@]2(C)[C@H]1CC=C1C=C(C(C)C)CC[C@@H]12`, the result in assay [1], in assay [8] and in [3] was inactive. Moreover, the concentration at half-maximal activity (AC50) in assay [2] is 12.7 µM (active).

Regarding `CCC(C)=NO`, the outcome in [7] was inactive.

As for `CN(C)Cc1cc(C(C)(C)C)c(O)c(C(C)(C)C)c1`, the AC50 in assay [11] is 2.98 µM (active); in [16], 24.1 µM (active); in assay [17] it was 15 µM (active); in assay [18], 0.0516 µM (active); in assay [19], 0.0258 µM (active). The outcome in assay [12], in assay [13], in assay [14] and in assay [15] was inactive.

For `O=C(CC(C(=O)OC1CCCCC1)S(=O)(=O)O)OC1CCCCC1` (centres undefined), in assay [8], the AC50 is 8.32 µM (active). Also, in assay [20], the compound was called inactive.

On to `Oc1cccc2ccccc12`, for which the values for the AC50 in [7] and in [9] were 21 µM (active) and 1.62 µM (active), respectively. Also, the outcome in [10] was inactive.

Turning to `CCCCCC[C@@H](O)C/C=C\CCCCCCCC(=O)O`, the call in assay [1] and in [3] was inactive. In addition, the AC50 is 36.8 µM (active) in assay [4], 15.1 µM (active) in assay [20] and 74.3 µM (active) in assay [2].

As for `CC[N+](CC)(CC(=O)Nc1c(C)cccc1C)Cc1ccccc1`, in assay [20], the compound was classed as inactive.

With `CC[N+](CC)(CC(=O)Nc1c(C)cccc1C)Cc1ccccc1` (tested in a mixture with another compound), the AC50 is 0.256 µM (active) in assay [11] and 2.13 µM (active) in assay [16]. Also, the call in assay [12], in assay [13], in assay [14], in assay [15], in assay [17] and in [18] was inactive. Further, the outcome in assay [19] was inactive.
